Experimental data from PubChem BioAssay (NCATS).
Results filed as inconclusive are left out. The source made the active and inactive calls. Calls follow the shape of the dose curve; as a rule, active = well fitted inhibition curve with a large enough effect; inconclusive = small, poorly fitted or top-dose-only effect; inactive = flat fitted curve, though single readings scatter.

What was measured:
NIH3T3 [1] = experiment: Cytotoxic Profiling of Annotated Libraries Using Quantitative High-Throughput Screening (AID 1296008); conditions: Five cell lines viability, CellTiter-Glo ATP luminescence, 48-72 h; max response: stronger effect = lower value
How it was run: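 Compounds were pin-transferred onto cells and incubated 48 or 72 hr at 37 degree Celsius, 95% humidity. CellTiter-Glo was added, plates sat 10 min at room temperature, then ATP-coupled luminescence was imaged as the viability read-out.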

HACAT = experiment: qHTS assay to identify novel small-molecules to repurpose for Merkel cell carcinoma treatment (AID 1296009); conditions: MCC and control cell lines, CellTiter-Glo viability, 72 h; at 44.8 µM (top of the series) unless noted; also: potency is read from the fitted curve at half-maximal effect
How it was run: (§1)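 Cells exposed to NPC (8-point) and MIPE (11-point) compound dilutions for 72 hr at 37 degree celsius; viability read by CellTiter-Glo luminescence, normalized to no-cell and DMSO in-plate controls.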

HEK293T = experiment: as above; conditions: MCC and control cell lines, CellTiter-Glo viability, 72 h; at 44.8 µM (top of the series) unless noted
How it was run: as §1

MCC-13 = experiment: as above; conditions: MCC and control cell lines, CellTiter-Glo viability, 72 h; series mostly up to 46 µM
How it was run: as §1

MCC-26 = experiment: as above; conditions: MCC and control cell lines, CellTiter-Glo viability, 72 h; series mostly up to 46 µM
How it was run: as §1

MKL-1 = experiment: as above; conditions: MCC and control cell lines, CellTiter-Glo viability, 72 h; series mostly up to 46 µM
How it was run: as §1

MKL-2 = experiment: as above; conditions: MCC and control cell lines, CellTiter-Glo viability, 72 h; series mostly up to 46 µM
How it was run: as §1

UISO = experiment: as above; conditions: MCC and control cell lines, CellTiter-Glo viability, 72 h; series mostly up to 46 µM
How it was run: as §1

NIH3T3 [2] = experiment: as above; conditions: MCC and control cell lines, CellTiter-Glo viability, 72 h; at 44.8 µM (top of the series) unless noted
How it was run: as §1
% is scaled to controls: 0 for no effect and ±100 for the full control effect.
Also: nearly all actives have a fitted effect of over 60% in size.

CC[C@@H](C(N)=O)N1CCCC1=O
inactive: max response (NIH3T3 [1]) 1.04% | outcome (HACAT) | outcome (HEK293T) | Potency (MCC-13) | Potency (MCC-26) | Potency (MKL-1) | Potency (MKL-2) | Potency (UISO)

CCC(=O)OC1CCC2C3CCC4=CC(=O)CC[C@@]4(C)C3CC[C@]12C (some centres not stated)
inactive: max response (NIH3T3 [1]) 4.81% | outcome (HACAT) | outcome (HEK293T) | Potency (MCC-13) | Potency (MCC-26) | Potency (MKL-1) | Potency (MKL-2) | Potency (UISO)

CSCC[C@@H](NC(=O)[C@@H](Cc1ccccc1)NC(=O)CNC(=O)CNC(=O)[C@@H](N)Cc1ccc(O)cc1)C(=O)O
inactive: max response (NIH3T3 [1]) 2.68% | outcome (HACAT) | Potency (MCC-13) | Potency (MCC-26) | Potency (MKL-1) | Potency (MKL-2) | Potency (UISO)

CC(C)(C)[C@]1(O)C[C@@H]2OC(=O)C[C@@]23C(=O)O[C@@H]2OC(=O)[C@H](O)C213 (some centres not stated)
inactive: outcome (NIH3T3 [1]) | outcome (HACAT) | outcome (HEK293T) | Potency (MCC-13) | Potency (MCC-26) | Potency (MKL-1) | Potency (MKL-2) | outcome (NIH3T3 [2]) | Potency (UISO)

c1cc2c(cc1[C@H]1OC[C@H]3[C@H]1CO[C@H]3c1ccc3c(c1)OCO3)OCO2
inactive: outcome (NIH3T3 [1]) | outcome (HACAT) | outcome (HEK293T) | Potency (MCC-13) | Potency (MCC-26) | Potency (MKL-1) | Potency (MKL-2) | outcome (NIH3T3 [2]) | Potency (UISO)

COc1nn(CSP(=S)(OC)OC)c(=O)s1
inactive: max response (NIH3T3 [1]) -0.106% | outcome (HACAT) inactive [at 92 µM]
active: Potency (MKL-1) 24.3 µM | Potency (MKL-2) 24.3 µM | Potency (UISO) 38.6 µM

CCOC(=O)c1c(C(C#N)=CN)c2ccc(Cl)c(Cl)c2n1C
inactive: max response (NIH3T3 [1]) 2.89% | outcome (HACAT) | Potency (MCC-13) | Potency (MCC-26) | Potency (MKL-1) | Potency (MKL-2) | Potency (UISO)

C[C@H]([C@H](O)CCC(C)(C)O)[C@H]1CC[C@@]2(O)C3=CC(=O)[C@@H]4C[C@@H](O)[C@@H](O)C[C@]4(C)[C@@H]3CC[C@]12C
inactive: outcome (NIH3T3 [1]) | outcome (HACAT) | outcome (HEK293T) | Potency (MCC-13) | Potency (MCC-26) | Potency (MKL-1) | Potency (MKL-2) | outcome (NIH3T3 [2]) | Potency (UISO)
